# Screening data from PubChem BioAssay.
# esBAF inh: SWI/SNF esBAF complex inhibition | mouse ES cells, Bmi1-luciferase knock-in reporter, 24 h; 100% = twice the neutral-well signal | reporter increase, % at 12.5 µM | 2% of 350,000 active | AID 602393; in the data active = activation above about 40%; inconclusive = no clear call, values can overlap the other calls;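 also: a rise in the Bmi1 reporter signal indicates esBAF inhibition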
# MITF TRPM1 HTS: MITF TRPM1 promoter activation in melanoma cells | activation, % at 12.5 µM | 0.75% of 300,000 active | AID 588334 | SK-MEL-5 TRPM1-promoter luciferase, 24 h; % of positive control, neutral wells = 0;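 active = mean activation of at least 80% with every replicate also reaching 80%; inconclusive = mean reaches 80% but some replicate falls short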
# PHOSPHO1 inh: PHOSPHO1 (human) inhibition; Q8TCT1; inhibition, % at 13.3 µM; recombinant PHOSPHO1, absorbance phosphatase assay; 1.1% of 290,000 active; in the data active = inhibition above about 60%
# Target sequence (Q8TCT1 whole entry, looked up): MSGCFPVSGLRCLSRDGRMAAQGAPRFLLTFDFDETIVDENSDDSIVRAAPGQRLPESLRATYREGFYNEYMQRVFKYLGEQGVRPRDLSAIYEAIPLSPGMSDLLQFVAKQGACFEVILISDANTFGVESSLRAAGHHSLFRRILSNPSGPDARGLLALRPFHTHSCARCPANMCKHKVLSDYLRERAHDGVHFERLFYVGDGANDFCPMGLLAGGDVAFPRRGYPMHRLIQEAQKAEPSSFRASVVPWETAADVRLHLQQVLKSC
# A3A deaminase: inhibitors of human APOBEC3A DNA deaminase. recombinant A3A, FAM/TAMRA ssDNA deamination fluorescence. inhibition, % at 20 µM. 0.41% of 330,000 active. AID 493011;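 active = at least 40% inhibition at 20 µM here, with at most 30% in a related deaminase screen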
# APOBEC3G inh: APOBEC3G (human) deaminase inhibition; Q9HC16; recombinant A3G, ssDNA deamination FAM/TAMRA fluorescence; inhibition, % at 20 µM; 0.28% of 330,000 active; AID 493012;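 active = inhibition of at least 40% at 20 µM, with no more than 30% in the related APOBEC3A deaminase screen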
# Target sequence (Q9HC16 whole entry, looked up): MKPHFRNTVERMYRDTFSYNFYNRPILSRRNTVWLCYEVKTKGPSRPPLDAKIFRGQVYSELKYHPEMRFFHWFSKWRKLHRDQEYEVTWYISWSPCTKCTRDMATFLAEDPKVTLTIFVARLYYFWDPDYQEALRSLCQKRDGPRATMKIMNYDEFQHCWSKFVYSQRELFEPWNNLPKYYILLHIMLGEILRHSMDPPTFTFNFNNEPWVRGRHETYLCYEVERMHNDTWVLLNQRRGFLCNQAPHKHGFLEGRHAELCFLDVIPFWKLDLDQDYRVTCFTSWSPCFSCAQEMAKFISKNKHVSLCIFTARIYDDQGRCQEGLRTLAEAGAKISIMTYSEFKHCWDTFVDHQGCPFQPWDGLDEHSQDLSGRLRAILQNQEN
# Wnt act: activators of Wnt/beta-catenin signaling; 1.2% of 300,000 active; activation, % at 9.35 µM; Wnt/beta-catenin reporter cell assay, activator, plate reader; in the data active = activation above about 30%, passing the limit was not always enough; inconclusive = no clear call, values can overlap the other calls
# A number is an active result; – = inactive; ? = inconclusive; · = no result given. The list is not random: actives were taken first. Their share in the collection is about 3.6%.
SMILES,esBAF inh,MITF TRPM1 HTS,PHOSPHO1 inh,A3A deaminase,APOBEC3G inh,Wnt act
CCC(=O)N1CC2(CC(c3cccc(NC(=O)CC(c4ccccc4)c4ccccc4)c3)=NO2)C[C@H]1C(N)=O (stereo partly drawn),–,–,–,–,–,–
COc1ccccc1CC(=O)O/N=C(\N)c1ccccn1,·,–,–,–,–,–
COc1cc(C(=S)N2CCC(C)CC2)ccc1O,–,·,66,–,–,–
CCOCCn1c(COc2ccc(C)cc2)nc2ccccc21,·,–,–,–,–,–
O=[N+]([O-])c1ccccc1C=NN1CCCCCC1,46.7,–,·,·,·,–
Cc1cc(NC(=O)c2ccccc2)sc1C,–,–,–,–,–,54
CN1C(=O)C2C=CC1C1C(=O)N(c3ccccc3)C(=O)C21 (stereo not drawn),57,89,–,–,–,·
N#Cc1c(-c2ccccc2)ccnc1Oc1ccccc1,49,–,–,–,–,·
CCOC(=O)c1ccc(NC(=O)N2CCN(C3CCCCC3)CC2)cc1,–,–,–,–,–,·
Cc1cc2nnc(SC3CCOC3=O)n2c2ccccc12 (stereo not drawn),–,·,74,–,–,–
O=C(Nc1ccc(-c2nc3ncccc3o2)cc1)c1ccco1,·,104,–,–,–,–
CCC(=O)Nc1ccc2c(c1)Cc1cc([N+](=O)[O-])ccc1-2,81,93,·,·,·,48
Cc1nc(NC(C)C(=O)O)c2nc(C)oc2n1 (stereo not drawn),–,–,62.3,–,–,–
N#C/C(=C/c1cccs1)c1ccccn1,·,?,–,–,–,44.0
NC(=N\N=Cc1ccccc1)/C(N)=N/N=Cc1ccccc1,49.7,·,·,·,·,–
CCCCCn1cnc2sc(CC)cc2c1=O,·,–,–,–,–,–
COc1ccc(C(=O)C(=NN)c2ccccc2)cc1,45.1,·,·,·,·,–
O=C(Nc1nccs1)c1ccc(N2CCOCC2)c([N+](=O)[O-])c1,–,–,–,–,–,43
CC(C)NC(=O)Nc1cccc2c1O[C@@H](CN(C)S(=O)(=O)c1ccc(F)cc1)[C@@H](C)CN([C@@H](C)CO)C2=O,–,·,·,·,·,·
O=C(C1CCC1)N1C[C@@H]2[C@H](c3ccccc31)[C@@H](CO)N2C(=O)Nc1cccc(F)c1,–,·,·,·,·,·
Nc1nc(Nc2ccc(Cl)cc2Cl)nc(C(F)(F)F)n1,63.9,–,–,–,–,·
COc1ccc(S(=O)(=O)N(C)C[C@@H]2Oc3ncc(-c4ccncc4)cc3C(=O)N([C@H](C)CO)C[C@@H]2C)cc1,–,·,·,·,·,·
C[C@H](CO)N1C[C@H](C)[C@@H](CN(C)C(=O)NC2CCCCC2)Oc2ccc(N(C)C)cc2CC1=O,–,·,·,·,·,·
COc1ccc(-n2c(COc3ccccc3)nnc2SCC(N)=O)cc1,–,·,71.5,–,–,–
COc1ccc(S(=O)(=O)Nc2ccc3c(c2)C(=O)N([C@@H](C)CO)C[C@H](C)[C@@H](CN(C)C(=O)Nc2ccc(F)cc2)OCCCC[C@H](C)O3)cc1,–,·,·,·,·,·
SMILES,esBAF inh,MITF TRPM1 HTS,PHOSPHO1 inh,A3A deaminase,APOBEC3G inh,Wnt act
C[C@@H]1CN([C@@H](C)CO)C(=O)c2cc(-c3cccc(F)c3)cnc2O[C@H]1CN(C)C(=O)Nc1cc(F)ccc1F,–,·,·,·,·,·
c1csc(CSc2nc3ccccc3s2)c1,·,98,–,–,–,·
NNC(=O)COc1cccc2cccnc12,–,–,–,–,–,–
O=S(=O)(Cc1ccccc1)NCC[C@H]1CC[C@@H](NS(=O)(=O)c2ccccc2)[C@@H](CO)O1,–,·,·,·,·,·
COC/C=C/C1=CC2=CC(=O)C(C)(OC(=O)c3cccs3)C(=O)C2=CO1 (stereo not drawn),·,·,·,–,–,·
Cc1nc(NC(=O)c2ccccc2)nc2cc3c(cc12)OCO3,49,–,–,–,–,–
CCN1C(=O)/C(=C/c2ccc(C)s2)NC1=S,·,–,76.4,–,–,·
Cc1ccsc1C(=O)OCC(=O)NC1CCCCC1,63,·,·,·,·,–
Cn1c(N)c(C(=O)COc2ccc(C#N)cc2)c(=O)n(C)c1=O,–,–,–,–,–,–
COc1ccc(S(=O)(=O)Nc2ccc3c(c2)C(=O)N([C@@H](C)CO)C[C@H](C)[C@H](CN(C)S(=O)(=O)c2ccc(OC)cc2)OCCCC[C@H](C)O3)cc1,–,·,·,·,·,·
CN(C)c1ccc(/C=C(\C#N)c2ccccn2)cc1,·,–,–,–,–,·
CCOc1ccc2nc(N3CCC(C(=O)N4CCN(C5CCCCC5)CC4)CC3)sc2c1,64.7,–,–,–,–,–
COC(=O)Nc1nnc(/C=C/c2ccc(OC)cc2)s1,·,–,–,–,–,–
C[C@H]1CN([C@@H](C)CO)C(=O)c2cc(Br)cnc2O[C@@H]1CN(C)C(=O)C1CCOCC1,–,·,·,·,·,·
CCC(=O)Nc1ccc2c(c1)C(=O)N(C)[C@@H]1CC[C@@H](CC(=O)NCCOC)O[C@H]1CO2,–,·,·,·,·,·
Cc1nn(-c2ccccc2)c(C)c1Cc1ccc(O)cc1,88.2,–,–,–,–,–
COCCNC(=O)C[C@@H]1CC[C@H]2[C@@H](COc3ccc(NC(=O)c4cnccn4)cc3C(=O)N2C)O1,–,·,·,·,·,·
CC(=O)N1N=C(c2ccc(C)cc2)OC1c1ccc(Br)cc1 (stereo not drawn),–,89.9,–,–,–,–
CCOC(=O)C1(C)/C(=N/Nc2ccccc2)C(=O)C(=O)N1c1ccccc1 (stereo not drawn),–,–,99,–,–,–
Cc1ccccc1NC(=O)c1sc2nc(N3CCOCC3)c3c(c2c1N)CCCC3,54,–,–,–,–,–
O=C(CSc1nnc(-c2ccccn2)n1Cc1ccco1)c1ccc(-c2ccccc2)cc1,–,·,77.0,–,–,·
CCC(=O)n1nc(-c2ccc(OC)cc2)nc1SC,43,–,–,–,–,·
CCC(=O)n1nc(-c2ccco2)nc1SCc1ccccc1,–,–,–,–,–,–
C[C@H]1CN([C@@H](C)CO)C(=O)Cc2cc(NS(=O)(=O)c3ccc(F)cc3)ccc2O[C@@H]1CN(C)S(=O)(=O)c1cccs1,–,·,·,·,·,·
CC(=O)c1cccc(OCc2cc(C(=O)N3CCSCC3)no2)c1,·,–,–,–,–,?
SMILES,esBAF inh,MITF TRPM1 HTS,PHOSPHO1 inh,A3A deaminase,APOBEC3G inh,Wnt act
Cc1cc(NC(=O)c2ccco2)ncc1NC(=O)Cc1ccccc1,45,–,–,–,–,·
CCN(CC)C(=O)c1ccc(COc2ccc(Cl)c(C)c2)o1,77.5,·,–,–,–,–
O/N=C(\Cc1cscn1)c1ccc(O)cc1O,48.8,–,–,–,–,–
Oc1ccc(CN2CCCc3ccccc32)c2cccnc12,·,–,74,–,–,·
CC(C)(C)[S@@](=O)N1Cc2cc(C(=O)NCc3ccc4c(c3)OCO4)nc(-c3cccc(-c4cccnc4)c3)c2[C@H]1CCO,–,·,·,·,·,·
Cn1cccc1-c1cc(C(=O)N/N=C/c2ccc(F)cc2)[nH]n1,–,–,–,–,–,–
